Laboratory results reported in the supplement of paper PMC6609913.
Counter-ions that a name gives are not always drawn. ± gives the standard deviation of the averaged measurements. Whole data set: some 1,300 compounds, median “normalised cell viability” near 1, cut for the lowest 2% near 0.14. What follows is part of a selection rich in the lowest values, with near analogues and random picks from the rest.

Tested on: V-C8 (BRCA2-deficient hamster cells)
Assay: normalised cell viability (fraction of plate median); higher = more viable cells (less toxic)
Conditions: 5 µM
Procedure, shortened: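 In two screens, library drugs at 5 μM were given for 3 days (screen 1) or 6 days (screen 2) to hamster V-C8 cells without BRCA2 and V-C8 cells with BRCA2 restored, seeded 24 h earlier in 96-well plates. A resazurin assay gave the cell viability readout, expressed as modified robust per cent of sample against the plate median, with triplicate wells averaged.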

| Structure (SMILES) | normalised cell viability (treatment time: 3 days) | normalised cell viability (treatment time: 6 days) |
| --- | --- | --- |
| CC(CN(C)C)C(C)(O)Cc1ccc(Cl)cc1 (centres undefined) [Clobutinol hydrochloride] | 1.05 ± 0.13 | 1.11 ± 0.064 |
| CCN(CC)CCOC(=O)C(c1ccccc1)c1ccccc1 [Adiphenine hydrochloride] | 0.976 ± 0.021 | 1.02 ± 0.039 |
| Cn1c(=O)c2c(ncn2CCO)n(C)c1=O [Etofylline] | 1.03 ± 0.052 | 0.996 ± 0.039 |
| COCC1=C(C(=O)OC(C)OC(=O)OC(C)C)N2C(=O)[C@@H](NC(=O)/C(=N\OC)c3csc(N)n3)[C@H]2SC1 (some centres undefined) [Cefpodoxime proxetil] | 1.18 ± 0.025 | 1.06 ± 0.086 |
| CC(=O)N1CCN(c2ccc(OCC3COC(Cn4ccnc4)(c4ccc(Cl)cc4Cl)O3)cc2)CC1 (centres undefined) [Ketoconazole] | 0.8 ± 0.022 | 0.898 ± 0.028 |
| CCCCCNC(=N)N/N=C/c1c[nH]c2ccc(OC)cc12 [Tegaserod maleate] | 0.124 ± 0.011 | 0.164 ± 0.016 |
| C=CC(N)CCC(=O)O (centres undefined) [Vigabatrin] | 1.04 ± 0.061 | 1.03 ± 0.042 |
| C=C(NC(=O)C(=C)NC(=O)c1csc(C2=N[C@@H]3c4csc(n4)[C@H]4NC(=O)c5csc(n5)[C@H]([C@](C)(O)[C@@H](C)O)NC(=O)[C@H]5CSC(=N5)/C(=C/C)NC(=O)[C@H]([C@@H](C)O)NC(=O)c5csc(n5)[C@]3(CC2)NC(=O)[C@H](C)NC(=O)C(=C)NC(=O)[C@H](C)NC(=O)[C@H]([C@@H](C)CC)N[C@@H]2C=Cc3c([C@H](C)O)cc(nc3[C@H]2O)C(=O)O[C@@H]4C)n1)C(N)=O [Thiostrepton] | 0.14 ± 0.011 | 0.126 ± 0.0091 |
| Clc1cnccn1 [2-Chloropyrazine] | 1.03 ± 0.019 | 1.02 ± 0.016 |
| CN(C)CCOc1ccc(/C(=C(/CCCl)c2ccccc2)c2ccccc2)cc1 [Toremifene] | 0.716 ± 0.067 | 0.875 ± 0.052 |
| O=C1NCCN1CCN1CCC(c2cn(-c3ccc(F)cc3)c3ccc(Cl)cc23)CC1 [Sertindole] | 0.385 ± 0.019 | 0.591 ± 0.069 |
| CCCc1cc(=O)[nH]c(=S)[nH]1 [Propylthiouracil] | 1.02 ± 0.022 | 1.025 ± 0.009 |
| NC[C@@H]1O[C@@H](O[C@H]2[C@H](O)[C@@H](O[C@H]3O[C@H](CO)[C@@H](O)[C@H](N)[C@H]3O)[C@H](N)C[C@@H]2N)[C@@H](O)[C@H](O)[C@H]1O [Kanamycin A sulfate] | 0.965 ± 0.052 | 1.04 ± 0.02 |
| CC(=O)O[C@H]1C[C@@H]2CC[C@@H]3[C@H](CC[C@@]4(C)[C@H]3C[C@H]([N+]3(C)CCCCC3)[C@@H]4OC(C)=O)[C@@]2(C)C[C@@H]1N1CCCCC1 [Vecuronium bromide] | 1.01 ± 0.047 | 1.04 ± 0.036 |
| O=C(O)[C@H]1/C(=C/CO)O[C@@H]2CC(=O)N21 [Potassium clavulanate] | 1 ± 0.03 | 0.984 ± 0.039 |
| Nc1ccc(S(=O)(=O)Nc2ccnn2-c2ccccc2)cc1 [Sulfaphenazole] | 1.01 ± 0.011 | 1.03 ± 0.031 |

| Structure (SMILES) | normalised cell viability (treatment time: 3 days) | normalised cell viability (treatment time: 6 days) |
| --- | --- | --- |
| COC(=O)Nc1nc2cc(C(=O)c3ccc(F)cc3)ccc2[nH]1 [Flubendazol] | 0.148 ± 0.019 | 0.16 ± 0.0047 |
| Clc1ccc(CSC(Cn2ccnc2)c2ccc(Cl)cc2Cl)cc1 (centres undefined) [Sulconazole nitrate] | 0.983 ± 0.067 | 0.829 ± 0.043 |
| O=C(O)Cc1cc(I)c(Oc2ccc(O)c(I)c2)c(I)c1 [Tiratricol, 3,3',5-triiodothyroacetic acid] | 0.981 ± 0.023 | 1.03 ± 0.032 |
| CC=CC(=O)N(CC)c1ccccc1C [Crotamiton] | 0.866 ± 0.12 | 0.929 ± 0.025 |
| c1ccc(-c2ccc(C(c3ccccc3)n3ccnc3)cc2)cc1 (centres undefined) [Bifonazole] | 0.878 ± 0.032 | 0.74 ± 0.06 |
| N=C(N)NC(=N)NCCc1ccccc1 [Phenformin hydrochloride] | 0.955 ± 0.035 | 0.96 ± 0.052 |
| Cc1ncc(C[n+]2csc(CCO)c2C)c(N)n1 [Thiamine hydrochloride] | 1.05 ± 0.029 | 1.05 ± 0.016 |
| c1ccc([C@H]2CN3CCSC3=N2)cc1 [Levamisole hydrochloride] | 1.03 ± 0.02 | 1.02 ± 0.032 |
| CC[C@H](C)[C@H](N)C1=N[C@H](C(=O)N[C@@H](CC(C)C)C(=O)N[C@H](CCC(=O)O)C(=O)N[C@H](C(=O)N[C@H]2CCCCNC(=O)[C@H](CC(N)=O)NC(=O)[C@@H](CC(=O)O)NC(=O)[C@H](Cc3cnc[nH]3)NC(=O)[C@@H](Cc3ccccc3)NC(=O)[C@H]([C@@H](C)CC)NC(=O)[C@@H](CCCN)NC2=O)[C@@H](C)CC)CS1 [Bacitracin] | 1.05 ± 0.02 | 0.983 ± 0.061 |
| CN(C)[C@@H]1C(O)=C(C(N)=O)C(=O)[C@@]2(O)C(O)=C3C(=O)c4c(O)cccc4[C@@](C)(O)[C@H]3[C@H](O)[C@@H]12 [Oxytetracycline dihydrate] | 0.991 ± 0.015 | 0.945 ± 0.05 |
| CCCOc1ccc2[nH]c(NC(=O)OC)nc2c1 [Oxibendazol] | 0.185 ± 0.0067 | 0.183 ± 0.0049 |
| Nc1nc(=O)[nH]cc1F [Flucytosine] | 1.06 ± 0.02 | 0.987 ± 0.025 |
| Nc1ccc(O)c(C(=O)O)c1 [Mesalamine] | 1.09 ± 0.028 | 1.14 ± 0.27 |
| CC(C)NCC(O)c1ccc(O)c(O)c1 (single isomer, unassigned; (-)) [(-)-Isoproterenol hydrochloride] | 1 ± 0.035 | 0.952 ± 0.015 |
| COc1cccc2c1C(=O)c1c(O)c3c(c(O)c1C2=O)C[C@@](O)(C(=O)CO)C[C@@H]3O[C@H]1C[C@H](N)[C@H](O)[C@H](C)O1 [Doxorubicin hydrochloride] | 0.127 ± 0.0054 | 0.113 ± 0.0072 |
| Cc1cc(/C=C/c2ccc3cc(N(C)C)ccc3[n+]2C)c(C)n1-c1ccccc1 [Pyrvinium pamoate] | 0.132 ± 0.0063 | 0.172 ± 0.012 |
